Assay outcomes deposited in PubChem by several laboratories.
CHT PAM: allosteric activators of human choline transporter CHT; Q9GZV3; CHT-expressing cells, membrane potential dye, choline EC20; stronger effect = higher value; LV-AA mutant CHT in HEK293 cells; B-score at 10 µM; 310,000 compounds, 0.49% hits; AID 488977;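 active means initial fluorescence not abnormally high and integrated response B-score, plate-corrected, over 3 SD above library mean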
CHT inh: human CHT choline transport inhibition; Q9GZV3; CHT-expressing cells, membrane potential dye, choline response; stronger effect = lower value; B-score at 10 µM; 310,000 compounds, 0.86% hits; AID 488975;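 active means B-score over 3 SD under the library average, and starting fluorescence ratio not unusually high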;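 further: choline stimulus applied at its EC90 after an EC20 pre-addition; B-score computed on integrated fluorescence ratio after choline addition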
EP2 antag: blocks the human prostaglandin E2 receptor EP2; P43116; C6 glioma cells expressing human EP2, cAMP TR-FRET; cells stimulated with saturating PGE2; inhibition, % at 25 µM; 260,000 compounds, 0.52% hits;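 active means percent inhibition above 40 after rounding to a whole number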;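 further: rat C6 glioma host cells with rolipram phosphodiesterase inhibitor present; the protocol text gives 20 µM as final concentration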
Target sequence (P43116 whole entry, looked up): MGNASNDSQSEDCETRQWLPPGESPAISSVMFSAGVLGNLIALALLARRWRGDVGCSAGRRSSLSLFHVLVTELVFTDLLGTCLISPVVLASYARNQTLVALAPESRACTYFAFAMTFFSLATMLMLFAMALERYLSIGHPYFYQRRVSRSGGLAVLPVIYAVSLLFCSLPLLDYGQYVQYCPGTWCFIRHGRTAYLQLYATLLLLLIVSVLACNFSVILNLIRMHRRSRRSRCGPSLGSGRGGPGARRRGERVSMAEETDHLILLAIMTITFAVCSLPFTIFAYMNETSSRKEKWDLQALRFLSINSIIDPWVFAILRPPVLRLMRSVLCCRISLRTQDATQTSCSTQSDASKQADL
EP2 mod: modulates human prostaglandin E2 receptor EP2 signaling; P43116; EP2-expressing cells, cAMP HTRF FRET, PGE2 co-stimulation; induction, % at 25 µM; 260,000 compounds, 0.83% hits; AID 940;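 active means compounds whose cAMP rise, as percent of the full-agonist control response, exceeds 60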;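 further: rat C6 glioma line stably carrying human EP2 under a CMV promoter; the protocol text gives 20 µM as final concentration; 100% = response of wells given 1 µM PGE2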
EP2 cAMP induct: EP2 receptor cAMP induction, counter-screens negative; 1,300 compounds, 47% hits; shares compounds with EP2 mod; calls only at 20 µM (by protocol); C6 glioma EP2 cells, cAMP HTRF induction; plus low (about EC15) PGE2 agonist;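 active means cAMP induction above 50% in the main assay while under 30% in all four parallel counter assays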;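 further: rat C6 glioma cells stably expressing human EP2 receptor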
An asterisk follows results filed as active; ! = not active in a repeat. Sampled rows, rich in hits. Any-hit rate of the full collection: about 2.1%.

What do the screens show for `CCC(NC(=O)c1cnc(C(C)(C)C)nc1)c1ccc(F)cc1` (configuration not stated)?
EP2 antag: 3.0; EP2 mod: -42.1

What do the screens show for `CCc1ccc(C2=Nn3c(nnc3-c3cccs3)SC2)cc1`?
CHT PAM: inactive; CHT inh: inactive; EP2 antag: 15.4; EP2 mod: 88.6*; EP2 cAMP induct: active

How did CCOC(=O)c1cccc(Nc2nc(C)cc(C)n2)c1 do in these assays?
CHT PAM: inactive; CHT inh: inactive; EP2 antag: 9.9; EP2 mod: 36.9

How did CCn1cc(C(=O)O)c(=O)c2cc(Br)ccc21 do in these assays?
CHT PAM: inactive; CHT inh: inactive; EP2 antag: 2.5; EP2 mod: -4.0

Results for CCCn1c(SCC(=O)Nc2ccccc2Cl)nnc1-c1cccnc1 ?
EP2 antag: 11.1; EP2 mod: 1.2

Results for CN(C)c1nc(-c2ccccc2)c2cnn(Cc3ccccc3)c2n1 ?
CHT PAM: inactive; CHT inh: inactive; EP2 antag: 13.1; EP2 mod: 73.3*; EP2 cAMP induct: active

What do the screens show for `Cc1cc(C(=O)CSc2nnc(-c3ccccc3)n2Cc2ccc3c(c2)OCO3)c(C)n1C`?
CHT PAM: inactive; CHT inh: inactive; EP2 antag: 11.0; EP2 mod: 6.7

Results for O=C(c1ccc(Cn2cccn2)o1)N1CCCC(c2ncncc2-c2ccncc2)C1 (configuration not stated) ?
EP2 mod: -26.2

How did CC(C)c1nc2sc3c(=O)[nH]cnc3c2c2c1CCC2 do in these assays?
CHT PAM: inactive; CHT inh: inactive; EP2 antag: 6.2; EP2 mod: 54.4

What do the screens show for `Cc1nnc(SCC(=O)N2c3ccccc3C(C)(c3ccccc3)CC2(C)C)s1` (configuration not stated)?
CHT PAM: inactive; CHT inh: inactive; EP2 antag: 2.1; EP2 mod: 67.2*; EP2 cAMP induct: inactive

How did CC(=O)c1cccc(Nc2nc(-c3ccc(O)cc3O)cs2)c1 do in these assays?
EP2 antag: 69.5*; EP2 mod: -136.5

Results for CNC(=O)c1cc2c(=O)n3cc(C)ccc3nc2n(C(C)C)c1=N ?
CHT PAM: inactive; CHT inh: inactive; EP2 antag: 14.0; EP2 mod: 72.9*!; EP2 cAMP induct: inactive

How did Cc1nn(-c2ccccc2)c(Cl)c1C(=O)NCc1ccco1 do in these assays?
EP2 antag: 8.8; EP2 mod: -62.4

Results for COc1cc(/C=C2\SC(=S)N(Nc3ncc(C(F)(F)F)cc3Cl)C2=O)ccc1O ?
CHT PAM: inactive; CHT inh: inactive; EP2 antag: 7.3; EP2 mod: 65.8*; EP2 cAMP induct: inactive

What do the screens show for `COc1ccc(-c2[nH]n(-c3ccc([N+](=O)[O-])cc3)c(=O)c2C=NCCN2CCNCC2)cc1`?
CHT PAM: 9.26*; CHT inh: inactive; EP2 antag: 7.6; EP2 mod: -42.1

Results for O=S(=O)(O)c1ccc2c(N=Nc3c(O)ccc4ccccc34)cccc2c1 ?
EP2 antag: 40.9*; EP2 mod: 75.3*; EP2 cAMP induct: inactive

How did COc1ccccc1C1(NC(=O)Cc2ccc3c(c2)OCO3)CCCC1 do in these assays?
EP2 antag: 2.8; EP2 mod: -27.8

What do the screens show for `COc1ccccc1NC(=O)CN1CCC(C(=O)c2ccc(Cl)cc2)CC1`?
EP2 antag: 2.4; EP2 mod: -51.8

How did Cc1ccc(C2(C(=O)N[C@H](Cn3nc(C4CC4)ccc3=O)C(C)C)CC2)cc1 do in these assays?
EP2 mod: 22.7

Results for CC(=O)Nc1ccc(N2CCCCC2)c(C(=O)Nc2cccc(C)c2)c1 ?
CHT PAM: inactive; CHT inh: inactive; EP2 antag: 12.8; EP2 mod: 62.1*

What do the screens show for `Cc1cccc2cc(C(c3nnnn3C3CCCC3)N(Cc3ccco3)CC3CCCO3)c(=O)[nH]c12` (configuration not stated)?
EP2 antag: 11.1; EP2 mod: 11.4

What do the screens show for `CCc1ccc2[nH]c(=O)c(C(c3nnnn3CC3CCCO3)N3CCCc4ccccc43)cc2c1` (configuration not stated)?
CHT PAM: inactive; CHT inh: inactive; EP2 antag: 2.7; EP2 mod: 77.0*!; EP2 cAMP induct: active

Results for O=C(Cc1ccc(F)cc1)N1CCCC(n2nc(-c3cccs3)ccc2=O)C1 (configuration not stated) ?
EP2 mod: -46.3

Results for COC(=O)c1cc([N+](=O)[O-])c(-n2cncn2)c([N+](=O)[O-])c1 ?
EP2 antag: 77.3*; EP2 mod: 24.8

How did Cc1ccc2nc(N3C(=O)C(O)=C(C(=O)c4ccc(C)o4)C3c3ccc(O)cc3)sc2c1 (configuration not stated) do in these assays?
EP2 antag: 49.4*; EP2 mod: -7.7

Results for CN(C)C(=O)Cn1nc2c3ccccc3nc(C(C)(C)C)n2c1=O ?
EP2 antag: 2.9; EP2 mod: -30.6

Results for N#CC1=C(N)S[C@H](C(=O)C23CC4CC(CC(C4)C2)C3)[C@H]1c1ccncc1 ?
CHT PAM: inactive; CHT inh: inactive; EP2 antag: 11.1; EP2 mod: 66.0*; EP2 cAMP induct: inactive

Results for Cc1ccc(NC(=O)c2cccc(Oc3ccc([N+](=O)[O-])cc3)c2)c(C(=O)O)c1 ?
CHT PAM: inactive; CHT inh: inactive

What do the screens show for `CC(=O)/C=C(\C)Nc1ccc(-c2cnc(-c3ccccc3)o2)cc1`?
CHT PAM: inactive; CHT inh: inactive; EP2 antag: 20.1; EP2 mod: -25.6

How did C=CCn1c(N2CCC(C(=O)NCc3cccnc3)CC2)nc2ccccc21 do in these assays?
EP2 mod: -35.7

How did CC(=O)c1cccc2c(O)c(C3=Nc4ccccc4C3=O)[nH]c12 do in these assays?
CHT PAM: inactive; CHT inh: inactive; EP2 antag: 47.4*; EP2 mod: -58.1

How did CCOC(=O)c1cccc(NC(=O)CSc2nc3ccccc3c(=O)n2CC)c1 do in these assays?
CHT PAM: inactive; CHT inh: inactive; EP2 antag: 7.0; EP2 mod: -43.1

How did CN1C2CC(OC(=O)C(CO)c3ccccc3)CC1C1OC12 (configuration not stated) do in these assays?
CHT PAM: inactive; CHT inh: inactive

How did Cc1cccc(NC(=O)CSc2nnc(-c3cccs3)n2C)c1 do in these assays?
EP2 antag: 8.4; EP2 mod: -43.9

Results for Cn1c(=O)c2c(nc(SCC(=O)c3cccs3)n2Cc2ccc(F)cc2)n(C)c1=O ?
CHT PAM: inactive; CHT inh: inactive; EP2 antag: 32.9; EP2 mod: 75.0*; EP2 cAMP induct: inactive

How did CCOC(=O)c1cc(C(C)=O)n2ccccc12 do in these assays?
CHT PAM: inactive; CHT inh: inactive; EP2 antag: 6.9; EP2 mod: 22.2
